Laboratory results taken from PubChem BioAssay AID651899 (Broad Institute, 2012).
Measured potencies and affinities stand elsewhere. Unmarked numbers belong to inactive results. No rule for the calls is given here.

assay: HEK293 cell viability loss – plate reader, cherry-pick, cytotoxicity control, dose response (AID 651899); details: series mostly up to 26 µM; activity change, negative = cytotoxicity: at the top concentration;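 also: cells exposed to compound for 48 hours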

Row | SMILES | activity change, negative = cytotoxicity
1 | Cc1c(OC(C)C(=O)NCc2ccccn2)ccc2c3c(c(=O)oc12)CCC3 (stereo unspecified) | -25.5%
2 | COc1ccccc1S(=O)(=O)N1CC[C@@H]2[C@H](CO)Nc3ccc(-c4cccc(C#N)c4)cc3[C@@H]21 | 16%
3 | Cc1nc2c(C(=O)N3CCN(c4ccccn4)CC3)cnn2c(C)c1Cc1cccc(Cl)c1 | 7.49%
4 | COc1ccc(C(=O)Nc2cccc(NC(=O)c3cccs3)c2)cc1 | 6.74%
5 | CCc1nn(CCCC(=O)N(C)Cc2ccccc2)c(=O)c2cc3occc3n12 | -13.7%
6 | O=C(Nc1ccc2c(c1)[C@H]1C[C@@H](CC(=O)N3CCc4ccccc4C3)O[C@H](CO)[C@H]1O2)c1cccnc1 | 3.38%
7 | CC1=CC2=NC(=O)/C(=C\c3cc(C)n(-c4ccccc4F)c3C)C(=N)N2O1 | -3.03%
8 | C/C=C/c1ccc2c(c1)O[C@@H](CN(C)C(=O)c1ccc3c(c1)OCO3)[C@@H](C)CN([C@@H](C)CO)S2(=O)=O | 30.5%
9 | Cn1nnc2cc(C(=O)N3CCC(c4ccccc4)C3)ccc21 (stereo unspecified) | -13.1%
10 | O=C(Nc1cccnc1)c1ccc(Oc2ccccc2)cc1 | -23.9%
11 | CN(C(=O)CSc1nc2ccccc2c(=O)n1-c1ccccc1Cl)C1CCS(=O)(=O)C1 (stereo unspecified) | 1.02%
12 | COC(=O)c1sc(N)c(C(=O)OC)c1CSc1nnc(-c2ccccc2Cl)n1C | 17.1%
13 | COC(=O)c1c(C(=O)OC)c(-c2ccccc2)n2c1CS(=O)C2 (stereo unspecified) | 6.13%
14 | COc1cc(-c2n[nH]c(=S)n2Cc2ccccc2)cc(OC)c1OC | -0.008%
15 | Cc1ccc(-c2nnc(N3CCN(C(=O)CSc4ncn[nH]4)CC3)c3ccccc23)cc1 | -24.2%
16 | CCOCCCNC(=O)CSc1nc2nc(C)c(Cc3ccccc3)c(C)n2n1 | -19.2%
17 | CNC(=O)C[C@H]1CC[C@@H]2[C@H](COC[C@@H](O)CN2C(=O)Nc2ccc(Cl)c(Cl)c2)O1 | 11.3%
18 | O=C(C[C@@H]1C[C@@H]2c3cc(NC(=O)c4cccnc4)ccc3O[C@@H]2[C@@H](CO)O1)NCCc1ccccc1 | 5.08% [at 23.5 µM]

Row | SMILES | activity change, negative = cytotoxicity
19 | Cc1nc2nc(SCC(=O)NCCCN3CCOCC3)nn2c(C)c1Cc1ccccc1 | 18.9%
20 | O=C1CCCc2c1cc(C(=O)NCc1ccco1)c(=O)n2-c1ccc(Cl)cc1 | 0.469%
21 | COc1cc(C(=O)N2Cc3cc4ccccc4nc3C2C)cc(OC)c1OC (stereo unspecified) | 36.1%
22 | COCCN1C(=O)c2ccc(C(=O)Nc3cccnc3)cc2C1=O | 23.6%
23 | Cc1cccc(-c2nnc(SCC#N)n2-c2ccccc2)c1 | -15.9%
24 | O=C(Nc1ccc(N2CCOCC2)c(Cl)c1)c1cccnc1 | 4.74%
25 | COc1ccc(F)cc1C(=O)C1CCCN(C(=O)c2ccc(C(C)=O)s2)C1 (stereo unspecified) | 16.8%
26 | CC(=O)c1ccc(N2CCN(S(=O)(=O)c3c(C(=O)N4CCCC4)c(C)n(C)c3C)CC2)cc1 | 15.4%
27 | CCOC(=O)C1CCN(C(=O)Nc2ccc3snnc3c2)CC1 | 29.1%
28 | COc1ccc(C2c3c(oc4ccc(Cl)cc4c3=O)C(=O)N2CCN2CCOCC2)cc1 (stereo unspecified) | 0.468%
29 | O=C(Nc1ncc2c(n1)CC(c1ccco1)CC2=O)c1ccccc1 (stereo unspecified) | -12.7%
30 | COc1cccc(-c2ccc3c(c2)[C@H]2[C@H](CCN2C(=O)C2CCC2)[C@@H](CO)N3)c1 | 2.77%
31 | Cc1c(NC(=O)c2cc3ccccc3o2)cccc1-n1cnnn1 | -12.2%
32 | COc1cc(/C=C/C(=O)Nc2cccnc2)cc(OC)c1OC | -2.09%
33 | Cc1cccc(C(=O)NC2CCN(CC(=O)Nc3ccccc3Cl)CC2)c1 | -19.2%
34 | C=CCn1c(SCc2c(C(=O)OC)sc(N)c2C(=O)OC)nnc1-c1ccc(Cl)cc1 | 2.12%
35 | CCCc1cc(=O)oc2c3c(cc(OCC(=O)NCCCn4ccnc4)c12)OC(C)(C)CC3 | -17.5%
36 | O=C(Nc1ccc(F)cc1)NC1CCN(Cc2nnnn2Cc2ccco2)CC1 | 44.2%
